In all, about 25,000 sequences were measured (“ln(normalized median fluorescence intensity)”: median about 7.1, highest 2% from about 10 on). The sample as a whole holds a higher share of the highest values than the screen did.
The sequences below were run on PfSIP2 AP2 domain 1 (GST-tagged) (assay: gcPBM binding intensity (ln(normalized median fluorescence intensity)); higher = stronger DNA binding).
In short: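 Plasmodium falciparum DNA-binding domains carrying a GST tag were expressed in E. coli and applied for 1 h, at about 25 μg on average, to an Agilent 4 × 180k array. The array held primer-extended double-stranded 36-bp intergenic genomic probes together with negative controls, and binding took place in 1× PBS with 1% milk, 0.2 mg/ml BSA, 0.5% salmon testes DNA and 0.03% Triton X-100. An Alexa488 anti-GST antibody detected bound protein, and the array was scanned at 488 nm. Binding intensity is taken as the highest Masliner-normalised natural-log median intensity across replicate spots of either probe orientation.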

Sequence | gcPBM binding intensity (ln)
GAATGTCTAATTTTGATGCACACTTTTGTGCAATTA [CACACA_site2902] | 8.6
TATATAATCGAGTGCACACACAAAAAAAAAGTGAAC [CACACA_site1483] | 10.8
TTTTGTTTATGTGTGCATTATATTATATTTTTTATT [TGCATGCA_negctrl_site146] | 7.83
TATATATTGTTATATACACACATGTATTTAAAAAAT [CACACA_site5737] | 6.91
ATTCCACCTTAAAACTGTACTTTCTCAATCTTTTAT [XGTACX_site796] | 7.22
GGAAAATACATTCCAGTGCATTAATTTATTCAACGT | 8.59
TGAACACACGAGCACACACACACATCTATATTTATA [CACACA_site6607] | 7.22
ATATTTATATATAGTAGTACTTTCAATAATTTAAAT [XGTACX_site7276] | 7.05
TATATTTATATATTAGTGCACTTTTTGTTAATTTTT | 10.7
GCTTTAATCTGAAAGTGTACAGATAATATATTTATA [XGTACX_site2462] | 7.15
ATTTTATATAATACATGTACAAAAGTTTAAATTTAT [XGTACX_site6196] | 7.13
ATATAGGTAAAAAGTATACACACGTTGACACATTCT [CACACA_site1199] | 6.95
ATAATGAACAAAGTAGTGCACTTTCCTTATCTTTTC | 10.9
TTTTTTTTTGTTATGTTGCACTTTGCCATATTATTA [GTGCAC_site9844] | 7.93
ATATTACACATATATGCACACATTGTAGTTATTTAT [CACACA_site8843] | 9.43
CATACATACAGATATACACACATATATAATAATATA [CACACA_site5477] | 7.14
GTATATATATATATATATATATATTTTTATTTATTT [CACACA_negctrl_site589] | 7.42
AAAAATAAAAGGTGTGCACACAAAAATATATATATA [CACACA_site8507] | 8.89
ATATACATATATATATGTACTGAAAAGAAAAGAATT [XGTACX_site150] | 7.08
TTTTGTAATGTGAATATTTGTATATTATTTGTATAT [CACACA_negctrl_site1677] | 7.03
TCTTTATCCTTTCTCTTTTTATTAATTATAATATTC [TGCATGCA_negctrl_site584] | 6.99
AGAATGAAATAATATACACACAAAGGAAAAATGTAA [CACACA_site3911] | 6.76
CCCCCCCACGAACACACACACATACATACCACATAT [CACACA_site7149] | 9.05
TTTTTTTCTATAATACACCAGAAAAAAAAATTAAAA [TGCATGCA_negctrl_site257] | 6.96
CTATGCATTTATAGTGCATGTAAAATATAAGATAAT [TGCATGCA_site71] | 10.3
